Rows were chosen to be rich in hits. Some 1.7% of all compounds tested hit in one or more screens of this group.
TLR9-MyD88 inh: blocks human TLR9 binding to MyD88; CHO BLA complementation TLR9-MyD88, CCF4 FRET ratio; Q9NR96+Q99836; inhibition, % at 4.98 µM; 0.21% of 340,000 active;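 active = inhibition above the mean over all tested compounds plus 3 SD, cut at about 21% in these data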;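 also: 0% = DMSO only wells and 100% = clavulanate BLA inhibitor control wells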
ABCB6 inh 2: inhibitors of human ABC transporter ABCB6 | K562-ABCB6 porphyrin accumulation, flow cytometry, 1 h; active compounds read low | fluorescence ratio to DMSO, % at 10 µM | Q9NP58 | 0.19% of 360,000 active;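 active = fluorescence ratio to DMSO below 75%, the collection mean minus 3 SD; inconclusive = too few cells collected in the well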;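 also: signal is porphyrin accumulated inside mitochondria; 100% equals median channel fluorescence of DMSO control wells; lower ratio means ABCB6 inhibition with less porphyrin fluorescence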
NOD2-RIPK2 inh: blocks binding of human NOD2 to RIPK2; O43353; CHO BLA complementation NOD2-RIPK2, CCF4 ratio; inhibition, % at 4.98 µM; 0.38% of 360,000 active; AID 624267; in the data active = inhibition above about 21%;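 also: 0% = vehicle only and 100% = reference blocker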
Target sequence (O43353 whole entry, looked up): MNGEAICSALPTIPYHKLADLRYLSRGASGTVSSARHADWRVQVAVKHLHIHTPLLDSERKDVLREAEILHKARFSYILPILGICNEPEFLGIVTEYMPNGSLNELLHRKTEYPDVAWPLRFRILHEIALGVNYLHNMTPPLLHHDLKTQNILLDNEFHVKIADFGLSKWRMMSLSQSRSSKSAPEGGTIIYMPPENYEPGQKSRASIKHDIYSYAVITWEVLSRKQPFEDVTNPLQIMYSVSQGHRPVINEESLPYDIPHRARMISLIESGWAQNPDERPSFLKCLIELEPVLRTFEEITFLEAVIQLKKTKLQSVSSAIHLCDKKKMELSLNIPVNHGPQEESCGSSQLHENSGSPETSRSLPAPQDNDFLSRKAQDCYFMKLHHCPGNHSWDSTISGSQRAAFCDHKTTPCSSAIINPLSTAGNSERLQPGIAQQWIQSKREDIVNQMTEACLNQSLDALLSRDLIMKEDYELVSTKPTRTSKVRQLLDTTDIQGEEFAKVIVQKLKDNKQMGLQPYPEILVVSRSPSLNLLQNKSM
Myeloid diff 2: myeloid differentiation induction | ER-HoxA9 myeloid progenitors, lysozyme-GFP differentiation, flow cytometry | calls only at 10 µM | 1% of 360,000 active | AID 624256;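 active = normalized GFP-positive differentiation at or above the plate's own cutoff, the solvent-only control mean plus 3 SD; inconclusive = no clear call, values can overlap the other calls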;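 also: cells exposed to compound for four days before flow analysis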
TLR4-MyD88 BLA: blocks binding of human TLR4 to MyD88 | O00206+Q99836 | HeLa CL3-4 TLR4/MyD88 BLA complementation, FRET ratio | inhibition, % at 8.4 µM | 0.18% of 200,000 active; in the data active = inhibition above about 25%;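 also: 0% = vehicle and 100% = reference inhibitor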
Myeloid diff CP1: myeloid differentiation induction; shares compounds with Myeloid diff 2; ER-HoxA9 myeloid progenitors, GFP/Mac1 double-positive flow; calls only; 2% of 2,300 active; AID 651706;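 active = share of green or green-and-red cells above 9 and 9% in run 1 or 4 and 3% in run 2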
GFP autofluor: flagged as fluorescent in myeloid differentiation counter-screen. shares compounds with Myeloid diff 2. ER-HoxA9 myeloid progenitors, no estrogen, GFP autofluorescence flow cytometry; vehicle wells 0%, positive control 100%. fluorescence response, % (test concentration not listed). 7.4% of 2,300 active;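 active = over 5% cells positive for green fluorescent reporter, or over 2% positive for both it and APC stain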;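 also: range taken on the double positive population between DMSO and positive control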
Numbers without * were called inactive.

For N=c1c2c(n(Cc3ccccc3)c3c1CCC3)CCC2 the results were TLR9-MyD88 inh -3, ABCB6 inh 2 98, NOD2-RIPK2 inh 5, Myeloid diff 2 active, TLR4-MyD88 BLA 12, Myeloid diff CP1 inactive and GFP autofluor 0.
COc1ccccc1CNC(=O)c1ccc(S(=O)(=O)N(C)C)cc1 was read as TLR9-MyD88 inh -10, ABCB6 inh 2 95, NOD2-RIPK2 inh 1, Myeloid diff 2 inactive, TLR4-MyD88 BLA -11, Myeloid diff CP1 inactive and GFP autofluor 0.
For CSc1nc(-c2ccco2)cc(C(F)(F)F)c1C#N the results were TLR9-MyD88 inh -7, ABCB6 inh 2 102, NOD2-RIPK2 inh -6, Myeloid diff 2 inactive and TLR4-MyD88 BLA 1.
CC(=O)Nc1ccc(S(=O)(=O)NNc2cccc(C)c2)cc1 was read as TLR9-MyD88 inh 0, ABCB6 inh 2 102, NOD2-RIPK2 inh -7 and Myeloid diff 2 inactive.
`CSCCC(NC(=O)OCc1ccccc1)C(=O)NCc1cccnc1` (centres undefined) gave TLR9-MyD88 inh 4, ABCB6 inh 2 100, NOD2-RIPK2 inh 9 and Myeloid diff 2 inactive.
Cc1cccc(C(C)C)c1NC(=O)c1c(-c2ccccc2)noc1C was read as TLR9-MyD88 inh -7, ABCB6 inh 2 99, NOD2-RIPK2 inh -3 and Myeloid diff 2 inactive.
CCN1CCc2c(sc(NC(=O)c3ccc(S(=O)(=O)N(CC)c4ccccc4)cc3)c2C(N)=O)C1 was read as TLR9-MyD88 inh 11, ABCB6 inh 2 147, NOD2-RIPK2 inh 3, Myeloid diff 2 active, Myeloid diff CP1 inactive and GFP autofluor 15*.
`O=C(CNC(=O)c1cccc(-n2cnnn2)c1)Nc1ccc(F)c(F)c1` gave TLR9-MyD88 inh 6, ABCB6 inh 2 97, NOD2-RIPK2 inh 1 and Myeloid diff 2 inactive.
`COc1ccc(NC(=O)c2ccc([N+](=O)[O-])o2)cc1` gave TLR9-MyD88 inh -4, ABCB6 inh 2 101, NOD2-RIPK2 inh 6, Myeloid diff 2 active, Myeloid diff CP1 inactive and GFP autofluor 0.
For COc1ccc(-n2nc(C)cc2N)cc1 the results were TLR9-MyD88 inh -1, ABCB6 inh 2 93, NOD2-RIPK2 inh -1, Myeloid diff 2 inactive and TLR4-MyD88 BLA -2.
For CCNC(=O)C1(C)CCN(C(=O)c2ccccc2OC)C1 (centres undefined) the results were ABCB6 inh 2 97, NOD2-RIPK2 inh 4 and Myeloid diff 2 inactive.
For COc1ccc(NC2=C(NC(C)=O)C(=O)c3ccccc3C2=O)cc1 the results were TLR9-MyD88 inh -8, ABCB6 inh 2 95, NOD2-RIPK2 inh -4, Myeloid diff 2 active, Myeloid diff CP1 active and GFP autofluor 0.
`CC(C)(C)NNC(=S)Nc1ccc(S(=O)(=O)N2CCOCC2)cc1` gave TLR9-MyD88 inh -4, ABCB6 inh 2 99, NOD2-RIPK2 inh -4, Myeloid diff 2 inactive, TLR4-MyD88 BLA -18, Myeloid diff CP1 inactive and GFP autofluor 0.
COCCSc1nnc(NC(=O)c2ccc([N+](=O)[O-])cc2)s1 was read as TLR9-MyD88 inh 8, ABCB6 inh 2 96, NOD2-RIPK2 inh 1, Myeloid diff 2 inactive and TLR4-MyD88 BLA -10.
Screening Cc1cc(NC(=O)c2cc(-c3ccc4c(c3)OCO4)on2)n(-c2ccccc2)n1 returned TLR9-MyD88 inh -5, ABCB6 inh 2 91, NOD2-RIPK2 inh -9, Myeloid diff 2 active, TLR4-MyD88 BLA -16, Myeloid diff CP1 inactive and GFP autofluor 0.
O=[N+]([O-])c1ccc(S(=O)(=O)N2CCN(Cc3ccco3)CC2)cc1 was read as TLR9-MyD88 inh -5, ABCB6 inh 2 95, NOD2-RIPK2 inh -4 and Myeloid diff 2 inactive.
Screening CCOC(=O)C1CCCN(C(=O)CNS(=O)(=O)c2ccc(Br)s2)C1 (centres undefined) returned TLR9-MyD88 inh 4, ABCB6 inh 2 99, NOD2-RIPK2 inh -4, Myeloid diff 2 active, TLR4-MyD88 BLA 5, Myeloid diff CP1 inactive and GFP autofluor 0.
COc1cccc(NC(=S)N(CCc2c(C)[nH]c3ccc(C)cc23)Cc2cccs2)c1 was read as TLR9-MyD88 inh -7, ABCB6 inh 2 91, NOD2-RIPK2 inh 1, Myeloid diff 2 inactive and TLR4-MyD88 BLA -2.
Screening CC(=O)N1CC=C2C(C#N)=C(N)C(C#N)(C#N)C(CCc3ccccc3)C2C1 (centres undefined) returned TLR9-MyD88 inh -9, ABCB6 inh 2 104, NOD2-RIPK2 inh 4, Myeloid diff 2 active, TLR4-MyD88 BLA -1, Myeloid diff CP1 inactive and GFP autofluor 0.
Cc1ccc(OC(C)C(=O)Nc2ccccc2C(=O)N2CCN(C)CC2)cc1 (centres undefined) was read as TLR9-MyD88 inh 9, ABCB6 inh 2 96, NOD2-RIPK2 inh 5 and Myeloid diff 2 inactive.
`CCN1CCN(Cc2ccc(NC(=O)c3ccc(C)c(NC(=O)c4nccnc4N)c3)cc2C(F)(F)F)CC1` gave TLR9-MyD88 inh -10, ABCB6 inh 2 97, NOD2-RIPK2 inh 16 and Myeloid diff 2 inconclusive.
For CN1CCN(c2ccc(-c3cc(NC=O)c4ncc(-c5ccccc5)n4c3)cc2)CC1 the results were ABCB6 inh 2 99, NOD2-RIPK2 inh 12, Myeloid diff 2 inactive, Myeloid diff CP1 inactive and GFP autofluor 3.
CCCS(=O)(=O)NC(=O)C1(C)CCCN(C(=O)c2cc(C)nn2C(C)(C)C)C1 (centres undefined) was read as ABCB6 inh 2 92, NOD2-RIPK2 inh -3, Myeloid diff 2 inactive, Myeloid diff CP1 inactive and GFP autofluor 0.
Screening COC(=O)CSc1nc(C)cc(C(F)(F)F)c1C#N returned TLR9-MyD88 inh -8, ABCB6 inh 2 104, NOD2-RIPK2 inh -8, Myeloid diff 2 inactive and TLR4-MyD88 BLA 20.
`CCC1(C)Cc2ccccc2-c2nc3n(c(=O)c21)CCCCC3` (centres undefined) gave TLR9-MyD88 inh -8, ABCB6 inh 2 96, NOD2-RIPK2 inh -5, Myeloid diff 2 inactive and TLR4-MyD88 BLA 2.
C=Cn1cc[n+](CC(=O)c2ccc(OC)cc2)c1 was read as TLR9-MyD88 inh -5, ABCB6 inh 2 94, NOD2-RIPK2 inh 3, Myeloid diff 2 active, Myeloid diff CP1 inactive and GFP autofluor 1.
`Cc1ccc(Oc2ccc(Cl)cc2NC(=O)c2cnccn2)cc1` gave TLR9-MyD88 inh -11, ABCB6 inh 2 98, NOD2-RIPK2 inh 4, Myeloid diff 2 active, TLR4-MyD88 BLA -1, Myeloid diff CP1 inactive and GFP autofluor 0.
`NC(Cc1ccc(Cl)cc1)c1csc(NC(=O)NCC2CCCCC2)n1` (centres undefined) gave ABCB6 inh 2 101, NOD2-RIPK2 inh 2, Myeloid diff 2 active, Myeloid diff CP1 inactive and GFP autofluor 1.

Screening results as filed in PubChem BioAssay.
